3CLpro inhibitor: SARS-CoV 3CLpro protease inhibition; recombinant SARS-CoV 3CLpro, quenched FRET peptide cleavage; actives 0.14% (n = 290,000); inhibition, % at 6 µM; P0C6X7; in the data active = inhibition above about 12%
PrPC surface inh: cell surface PrPC inhibition, primary TR-FRET screen; P04156; TR-FRET read-out; inhibition, % at 13.8 µM; actives 0.43% (n = 370,000); AID 720596; in the data active = inhibition above about 24%; also: 0% = median of the test wells and 100% = reference compound wells
PrP UTR inh: suppresses PrP 5' UTR mRNA reporter expression; actives 0.35% (n = 340,000); inhibition, % (no concentration beside the values); cell-based PrP 5' UTR mRNA reporter, plate reader; in the data active = inhibition above about 52%; also: 0 = median of the neutral control wells
PriA SSB inh: K. pneumoniae PriA-SSBct interaction inhibition | AID 1272365 | inhibition, % at 33 µM | AlphaScreen SSBct-PriA binding, biotinylated peptide | actives 0.6% (n = 430,000); in the data active = inhibition mostly above about 37%, no sharp cut-off; inactive = mostly below about 20%;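 also: plate controls were negative control peptide for no effect and reference peptide for full effect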
BJeLR lethal: BJeLR cell viability loss. BJeLR (HRASV12) viability, CellTiter-Glo ATP luminescence, 48 h. actives 0.17% (n = 300,000). inhibition, % (test concentration not listed); in the data active = inhibition above about 50%
PrPC confirm: confirmation of inhibitors of cell surface human prion protein; cell surface PrPC level, TR-FRET; AID 743200; shares compounds with PrPC surface inh; inhibition, % at 13.8 µM; actives 65% (n = 1,500); in the data active = inhibition above about 25%
LD9 tox: LD9 cell cytotoxicity, PrPc inhibitor counter-screen; shares compounds with PrPC surface inh; LD9 cells cytotoxicity, luminescence viability; inhibition, % at 13.8 µM; actives 29% (n = 1,500); AID 743201; in the data active = inhibition above about 9.5%
* marks the source's active call; other numbers are inactive results; i = inactive; . = not tested or not shown. Only some compounds are listed: those with a hit (about 1.2% of all), similar ones and a draw of the others.

SMILES | 3CLpro inhibitor | PrPC surface inh | PrP UTR inh | PriA SSB inh | BJeLR lethal | PrPC confirm | LD9 tox
Cc1ccc(C)c(-n2ncc3c2ncn2nc(C4CCCCC4)nc32)c1 | . | . | . | -21.0 | . | . | .
CC(=O)Nc1cccc(NC(=O)CSc2ccc(-c3ccccn3)nn2)c1 | -4.5 | 0.2 | -20.6 | 12.6 | -18.9 | . | .
O=C(CSc1nncc(=O)[nH]1)NCc1ccc2c(c1)OCO2 | . | . | . | -13.0 | . | . | .
Clc1ccc(N/N=C/c2cccnc2)cc1 | -0.4 | 25.0* | -36.5 | . | 1.1 | 17.5 | 2.2
CCCCNC(=O)C1CCC(CNc2nc(=S)[nH]c3ccccc23)CC1 (stereo not given) | 4.3 | -1.3 | -7.0 | 2.9 | -8.1 | . | .
Cc1ccc(/C(O)=C2/C(=O)C(=O)N(c3ccccn3)C2c2ccc(F)cc2)cc1 (stereo not given) | -2.5 | 10.5 | -30.9 | . | -2.5 | . | .
Cc1ccc(S(=O)(=O)N=C2C=C(Nc3cccc(C(=O)O)c3)C(=O)c3ccccc32)cc1 | . | . | . | 40.8 | . | . | .
Clc1ccc2nc(CN3CCCCC3)cn2c1 | 1.0 | -1.2 | -33.8 | 2.0 | -9.7 | . | .
Cc1ccc(C)n1-c1ccc(C(=O)Nc2nc(-c3ccccn3)cs2)cc1 | . | . | . | 81.2 | . | . | .
CC(C)CCN1C(=O)C(C)(C)COc2ccc(NC(=O)Cc3cccs3)cc21 | . | . | . | 23.0 | . | . | .
CCN(CC)Cc1c(O)ccc2c(C)c(CC(=O)OC)c(=O)oc12 | 2.1 | 1.9 | -14.8 | -18.2 | -2.6 | . | .
COc1ccc2nc(NC(=O)c3cc(C)oc3C)sc2c1 | 6.7 | 2.1 | -52.9 | -13.2 | 21.4 | . | .
c1ccc(-c2nnc(-c3ccccn3)nc2NC2CCCCC2)cc1 | 6.1 | 37.9* | 19.6 | 100.9* | 66.0* | 32.6* | 44.9*
COc1ccc(C(C)(C)C)cc1NC(=O)Nc1ccc2c(c1)OCO2 | 10.5 | 24.9* | -7.3 | 31.8 | -4.5 | 16.4 | -0.9
O=C(Nc1cc2ccccc2cc1NC(=O)c1ccc(Br)cc1)c1ccc(Br)cc1 | . | . | . | -8.0 | . | . | .
COc1ccc(C(=O)Nc2scc(-c3ccc(Cl)cc3Cl)c2C(N)=O)cc1 | 2.3 | 68.4* | -62.3 | -3.0 | 3.3 | 33.6* | 6.0
O=C(COc1ccc(Cl)cc1Cl)N1CCC(Oc2nc3ccccc3o2)CC1 | . | . | . | -19.0 | . | . | .
OC[C@@H]1CN(Cc2ccc(F)cc2)C[C@H](n2cnc3c(NC4CC4)ncnc32)O1 | . | -2.7 | . | . | . | . | .
CCOC(=O)CSc1nc2ccccc2c(=O)n1CC | -0.6 | -2.6 | -6.6 | -1.0 | 2.5 | . | .
Cc1ccc(C)c(NS(=O)(=O)c2cc(C(=O)NCc3ccncc3)ccc2C)c1 | -1.4 | 0.8 | -17.5 | 12.9 | -6.4 | . | .
COC(=O)NNC(=O)COc1ccc2ccccc2c1Br | -3.1 | 34.4* | -0.6 | 0.7 | -2.2 | 49.1* | -0.7
COc1ccc(Cl)cc1NC(=O)CSc1nnc(Cc2cc(=O)[nH]c(=O)[nH]2)n1-c1cc(C)ccc1C | . | . | . | 0.0 | . | . | .
Cc1ccccc1NC(=O)Nc1ccc(C(F)(F)F)cc1 | 5.6 | 30.0* | -70.5 | -5.8 | 0.2 | 16.5 | 8.9
Cc1ccc(OCc2cc(C(=O)NCc3cn4ccccc4n3)no2)cc1C | -1.9 | 43.1* | -11.0 | -3.8 | 9.1 | 39.3* | -5.4
Cc1c(C(=O)NCc2ccc3c(c2)cc(C)n3C)cccc1[N+](=O)[O-] | 2.3 | 34.3* | -7.6 | 28.2 | -2.6 | 7.5 | -1.8
SMILES | 3CLpro inhibitor | PrPC surface inh | PrP UTR inh | PriA SSB inh | BJeLR lethal | PrPC confirm | LD9 tox
O=C(NNC(=O)C(c1ccccc1)c1ccccc1)c1ccccn1 | -0.7 | 34.2* | 28.5 | 9.5 | 20.0 | 22.7 | 43.0*
O=C(NC1CCCCCC1)c1cc(S(=O)(=O)N2CCOCC2)ccc1N1CCCCC1 | 2.0 | 28.0* | -5.4 | -22.9 | -2.7 | 17.9 | -2.8
COc1ccc(S(=O)(=O)CC(=O)Nc2nnc(-c3ccco3)o2)cc1 | . | . | . | -5.0 | . | . | .
S=C(Nc1ccccc1)Nc1ccc(Br)cc1 | 6.0 | 24.6* | . | -7.4 | -0.3 | 19.8 | 4.8
O=C(NCC1CCN(c2ccncc2)CC1)c1ccc(Cl)s1 | . | . | . | -12.0 | . | . | .
Cc1cc2cc(CNC(=O)c3cccc([N+](=O)[O-])c3)ccc2n1C | 4.1 | 36.8* | -23.9 | 19.9 | 8.2 | -5.3 | -4.7
Cc1cc(O)c(C(C)C)cc1C1(c2cc(C(C)C)c(O)cc2C)OC(=O)c2ccccc21 | 8.1 | 25.1* | -18.3 | 9.7 | -0.4 | 15.8 | -7.0
CNC(=O)c1cc(Oc2ccc(NC(=O)Nc3ccc(Cl)c(C(F)(F)F)c3)cc2)ccn1 | . | 26.9* | 30.6 | -5.3 | . | 17.3 | 5.9
O=Cc1s/c(=N\S(=O)(=O)c2ccccc2)n(CCCCl)c1Cl | 1.2 | 75.8* | -43.0 | . | 35.4 | 95.5* | 89.7*
COc1cc(OC)c(N(C)S(=O)(=O)c2cccc(C(=O)Nc3nccs3)c2)cc1Cl | . | -2.5 | -7.7 | -2.5 | . | . | .
COc1ccc(NS(=O)(=O)c2ccc(-c3cnc(C4CC4)o3)cc2)cc1OC | -5.3 | 31.6* | -30.9 | 2.7 | 35.3 | 21.3 | 23.0*
CCCc1c(-c2ccc(F)cc2F)ncn1Cc1ccccc1OC | . | 25.4* | . | . | . | 7.4 | 9.0
O=C(Nc1nnc(S(=O)(=O)N2CCOCC2)s1)c1ccccc1 | -3.8 | 3.3 | -22.9 | 0.4 | -7.7 | . | .
CC(C)(C)c1ccc(CNc2nc(-c3ccccn3)nnc2-c2ccccc2)cc1 | . | 24.4* | . | . | . | 37.5* | 33.1*
CC(=O)C(Sc1ccc2nnc(-c3ccc(F)cc3)n2n1)C(C)=O | 1.4 | -6.7 | -10.5 | -7.1 | 5.2 | . | .
O=C(CN1CCCCC1)Nc1c2c(nc3ccccc13)N(c1ccccc1)CC2 | 1.2 | 44.0* | -15.3 | -24.5 | 1.0 | 102.2* | 11.6*
CN(C)CCCN(C(=O)c1ccco1)c1nc2c(F)cccc2s1 | 4.3 | 0.3 | -16.0 | -4.4 | 9.0 | . | .
Cc1ccc2c(c1)NC(=O)c1cc(NC(=O)NCc3ccc(F)cc3)ccc1O2 | . | . | . | -11.0 | . | . | .
CNC(=O)C(NC(=O)CNC(=O)c1ccc(Cl)cc1)C(C)(C)C (stereo not given) | 1.7 | 11.2 | -23.5 | -9.2 | -4.4 | . | .
COC(=O)C1=C(C(=O)OC)C2OC1c1cc3ccccc3cc12 | . | 45.0* | -17.5 | -6.0 | . | 17.1 | 98.3*
NC(=S)NN=Cc1ccc(C23CC4CC(CC(C4)C2)C3)cc1 | . | . | . | 3.2 | . | . | .
c1cnc2c(SCc3ccncc3)cccc2c1 | . | . | . | 32.8 | . | . | .
NS(=O)(=O)c1ccc(NC(=O)CSc2ccc3ccccc3n2)cc1 | 2.6 | 36.2* | 0.3 | -1.0 | 7.6 | 43.4* | -0.5
CCc1cc2ccccc2nc1SCC(=O)Nc1cc(OC)c(OC)cc1C(=O)O | -0.9 | 39.6* | -23.7 | -12.7 | 2.1 | 4.7 | -4.4
OC[C@@H]1CN(Cc2ccc(Cl)cc2)C[C@H](n2cnc3c(NC4CCCC4)ncnc32)O1 | . | 28.2* | . | . | . | 34.8* | -5.4
SMILES | 3CLpro inhibitor | PrPC surface inh | PrP UTR inh | PriA SSB inh | BJeLR lethal | PrPC confirm | LD9 tox
COC(=O)Cc1c(C)c2ccc(O)c(CNCc3ccc(OC)c(OC)c3)c2oc1=O | -2.1 | 25.0* | -13.5 | 7.3 | 1.0 | 4.8 | -3.1
CN(c1ccccc1)S(=O)(=O)c1cccc(C(=O)Nc2nccs2)c1 | 4.3 | 25.8* | -13.8 | 6.7 | -4.9 | 0.1 | 4.0
COc1ccc(C(=O)Nc2ccccc2C(=O)NC(Cc2ccc(O)cc2)C(=O)NNC(=O)c2ccc(C)cc2)cc1 (stereo not given) | 3.7 | 82.9* | -0.4 | -14.6 | -1.8 | 5.6 | -1.3
O=C(NCc1ccc(Cl)cc1)c1cccc(NC(=O)c2ccccc2)c1 | 3.3 | 31.5* | -6.0 | 2.4 | -26.2 | 27.3* | -1.6
CSc1nc2ccc(NC(=O)c3cccs3)cc2s1 | . | 25.5* | -55.2 | -3.2 | . | 24.8* | -0.3
COc1cnn(-c2ccc(C)cc2)c(=O)c1Br | 2.1 | 1.2 | -21.2 | -3.0 | 6.1 | . | .
CNC(=O)[C@@H](NC(=O)[C@H](CC(C)C)[C@H](O)C(=O)NO)C(C)(C)C | . | 60.6* | . | . | . | 65.4* | -2.9
